# Anthrax LF prot: inhibitors of Bacillus anthracis lethal factor protease | P15917 | multiplex microsphere protease cleavage assay, LF | inhibition, % at 10 µM | 360,000 compounds, 0.12% hits | AID 588501; note: plate controls were buffer without enzyme for full effect and enzyme alone for no effect
# MazF activator: MazEF (E. coli) toxin RNase activation; P0AE70; FAM/BHQ RNA-DNA oligo cleavage fluorescence, 5 h; activation, % at 20 µM; 350,000 compounds, 0.32% hits; AID 504720; in the data active = activation above about 50%
# Target sequence (P0AE70 whole entry, looked up): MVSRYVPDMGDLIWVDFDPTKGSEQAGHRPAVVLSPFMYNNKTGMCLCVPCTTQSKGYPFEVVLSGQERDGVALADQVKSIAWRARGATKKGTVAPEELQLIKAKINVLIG
# Bead autofluor: counter-screen for toxin protease inhibitors: compound fluorescence; compound autofluorescence counterscreen, microsphere flow cytometry; active compounds read high; AID 624483; fluorescence intensity (concentration not given with the values); 360,000 compounds, 3.1% hits; in the data active = fluorescence intensity above about 16000; inconclusive = no clear call, values can overlap the other calls
# BoNT F protease: blocks Botulinum neurotoxin F light chain protease; Multiplex microsphere protease cleavage assay, flow cytometry; 360,000 compounds, 0.22% hits; inhibition, % at 10 µM; in the data active = inhibition above about 35%, passing the limit was not always enough; inconclusive = no clear call, values can overlap the other calls; note: plate controls were buffer without enzyme for full effect and enzyme alone for no effect
# BoNT A protease: BoNT A light chain protease inhibition | multiplex microsphere protease substrate cleavage, flow cytometry | AID 588499 | 360,000 compounds, 0.17% hits | inhibition, % at 10 µM; note: plate controls were buffer without enzyme for full effect and enzyme alone for no effect
# Starred values were filed as active, the others as inactive; i = inactive; ? = inconclusive; / = no result shown. Sampled rows, rich in hits. Any-hit rate of the full collection: about 3.7%. Cut-off read from the data, not from the text of the source, unless noted: active = inhibition above about 30%; inconclusive = no clear call, values can overlap the other calls; inactive = below that.
SMILES,Anthrax LF prot,MazF activator,Bead autofluor,BoNT F protease,BoNT A protease
CCCOc1ccc(C(=O)NC(=S)Nc2nc(C)c(C(=O)N(C)C)s2)cc1,-21,-3,18538*,15,11
COCc1ccc(C(=O)N2CCCCC2C(=O)Nc2ccc(-n3nc(C)cc3C)cc2)o1 (centres undefined),-1,2,5504,1,2
O=c1[nH]c2ccccc2n1CCCSCCCn1c(=O)[nH]c2ccccc21,-3,-7,19717*,3,?
CN(CC(=O)Nc1cccc(F)c1)C(=O)c1cccnc1Sc1ccc(Cl)cc1,-3,-2,5590,-10,2
CCN(CC)c1ccc(NC2CC(=O)N(CCc3ccc(OC)cc3)C2=O)cc1 (centres undefined),-8,60*,3991,-3,0
COc1ccc(NC(=O)c2ccccc2NC(=O)NC2CCCCC2)cc1,-4,-15,23203*,-2,1
CCN1C(=O)/C(=C/C=C2\N(CC)c3cc(S(=O)(=O)N(C)C)ccc3N2c2ccccc2)SC1=S,38*,i,6004,14,89*
COc1ccc([C@H]2N[C@]3(CCCN(Cc4ccc(Br)cc4)C3=O)[C@H]3C(=O)N(Cc4ccccc4)C(=O)[C@@H]23)cc1,1,3,2891,-3,-1
O=C(NCC1CCCO1)c1ccc(CS(=O)(=O)c2ccc(Br)cc2)o1 (centres undefined),-3,-18,6069,3,0
CC1(C)Oc2ccc(C(=O)NC3CCCC3)cc2N(CC(=O)NC2CCCCC2)C1=O,-4,8,17996*,-9,-4
COc1ccc(S(=O)(=O)Nc2ccc(N(C)C(C)=O)cc2)cc1,/,9,/,/,/
Cc1ccc(/C(N)=N/OC(=O)CCC2CCCC2)cc1,-10,0,3714,-7,-1
COC(=O)C1=Nc2ccccc2/C1=C\c1c(O)n(C)c(=O)n(C)c1=O,0,-13,6472,-4,-2
Cc1ccc(C)c(S(=O)(=O)C(C#N)c2nc3ccccc3nc2N2CCCC2)c1 (centres undefined),-14,10,20606*,8,3
CC(=O)c1cc2c(C)c(C(=O)c3ccccc3)oc2cc1O,0,89*,2923,-4,0
CCCN(CCC)C(=O)CC(c1ccccc1)c1ccc(C)cc1O (centres undefined),-1,-4,22025*,2,1
CCNC(=O)C1(C)CCCN(C(=O)c2ccc3c(c2)C(C)(C)CCC3(C)C)C1 (centres undefined),4,/,2952,2,0
COc1ccc(OC)c(Nc2cc(C)nc3ccccc23)c1,-2,8,5526,2,0
O=C(CSc1nnc(-c2ccccc2)n1-c1ccccc1)N1c2ccccc2Sc2ccccc21,-4,1,21718*,5,3
COc1ccc(/C=N/NC(=O)C2CCN(c3ncc(C(F)(F)F)cc3Cl)CC2)cc1,-2,-16,22271*,-1,?
Cc1ccccc1-n1nc(C)c2cc(C(=O)N3CCOCC3)sc21,-1,0,23082*,1,?
O=C(Nc1c(F)cc(F)cc1Br)C1CCCO1 (centres undefined),-2,-1,25313*,-8,-5
Cc1cccc(N2CCN(CC(O)COc3ccc4ccccc4c3)CC2)c1 (centres undefined),-8,2,2945,-8,0
COc1ccc(C(=O)OCC(=O)c2cc(OC)ccc2OC)c(OC)c1,1,-1,2846,-7,0
O=C(N/N=C/c1ccco1)/C(=C/c1cccc([N+](=O)[O-])c1)NC(=O)c1ccccc1,-1,3,22258*,2,0
SMILES,Anthrax LF prot,MazF activator,Bead autofluor,BoNT F protease,BoNT A protease
Cc1ccc2nc3c(cc2c1)c(NC(=O)c1ccco1)nn3CC(C)C,18,3,3936,?,?
Cc1ccc(C(=O)C(OC(=O)CN2C(=O)c3ccccc3C2=O)c2ccccc2)cc1C (centres undefined),-1,-6,22707*,1,1
Cc1noc(C)c1NC(=O)Nc1ccc2c(c1)C(=O)N([C@H](C)CO)C[C@H](C)[C@@H](CN(C)S(=O)(=O)c1c(C)noc1C)O2,-5,5,3038,-7,-1
COc1ccc(C(O)c2nc(-c3cnc4ccccc4c3)cs2)cc1 (centres undefined),-2,/,3086,1,0
CC(C)CNC(=O)c1[nH]c(C(F)(F)F)nc1-c1ccccc1,-9,/,5689,-2,0
Cn1nc(C(=O)NCc2ccc(F)cc2)c2ccccc2c1=O,-3,5,22634*,0,2
Cc1ccc(C(=O)Nc2ccccc2-c2ccccc2)o1,-2,9,2864,-7,0
CCN(CC)S(=O)(=O)c1cccc(-c2nnc(SC(C)C(=O)NCCC3=CCCCC3)o2)c1 (centres undefined),0,-1,22080*,2,2
CCOc1ccc(NC(=O)Nc2cc(C(C)C)c(O)cc2C)cc1,-5,6,4059,-2,-1
CCCc1nc2oc3c(NCCOCCO)ncnc3c2c2c1COC(C)(C)C2,-4,10,7131,10,4
CC(=O)Nc1ccc(-c2ccnc3c2CC(C)(C(=O)Nc2ccc(Cl)cc2)O3)cc1 (centres undefined),0,/,3818,-1,0
Cn1c(-c2cc3ccc(OC(=O)C(C)(C)C)cc3oc2=O)nc2ccccc21,0,8,16715*,1,0
CC1CCCN(C(=O)C2c3ccccc3C(=O)N3CCc4ccccc4C23)C1 (centres undefined),0,4,23724*,-5,-2
COC(=O)CNC(=O)CNC(=O)c1nn(-c2ccc(OC)c(Cl)c2)c(=O)c2ccccc12,-1,5,3532,-24,-1
Cc1c(Cl)cccc1NC(=O)Cn1c(CCC(=O)O)ccc1-c1ccccc1,-12,6,4011,48*,-2
CC(Cc1ccccc1)=NNS(=O)(=O)c1ccc([N+](=O)[O-])cc1,-6,88*,3947,-1,0
Cc1ccsc1C(=O)Nc1ccc(S(=O)(=O)N2CCOCC2)cc1,3,2,8449,-5,-5
Cc1ccc(C(=O)Nc2nc(=O)n(C)s2)cc1,-2,8,22548*,0,?
Cc1cccc(-c2ocnc2C(=O)Nc2ncc(C)s2)c1,10,13,4076,-8,-1
COc1cccc(/C=C(/C#N)c2ccc(F)cc2)c1OCc1cccc(C(=O)O)c1,3,-4,2100,1,1
CCOC(=O)C1(C)CCN1C(=O)/C=C/c1ccccc1 (centres undefined),-10,/,3956,-7,-1
COc1ccc(NC(=O)Cc2ccc(Cl)cc2)cc1NC(=O)c1ccco1,-9,-3,21196*,2,?
O=S(=O)(/N=C(/c1ccccc1)N1CCCCCC1)c1ccccc1,-3,-14,4126,2,-2
CCOC(=O)c1cc2c(n(-c3ccccc3)c1=O)CC(C)(C)CC2=O,-1,-10,25220*,-7,-5
O=C(NC(=S)NN1CCOCC1)c1cc(Br)ccc1Cl,2,4,7553,2,2
CSc1nsc(SC)c1NC(=O)OCC1CCCO1 (centres undefined),-2,-3,21471*,6,4

# Compound activity deposited in PubChem by several laboratories.
